VLA-4 antagonist: inhibitors of LDV-FITC ligand binding to Mn2+-activated human VLA-4 integrin | P13612 | Jurkat cells, LDV-FITC binding with Mn2+, flow cytometry; 100% = Mn2+-driven binding gain fully reversed | inhibition, % at 10 µM (by protocol) | actives 0.2% (n = 24,000) | AID 529;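 active means inhibition above 50%; inconclusive means compound itself fluorescent, judged against control cell fluorescence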;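 further: 0% = Mn2+ stimulated cells lacking compound and 100% = ligand binding without Mn2+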
Target sequence (P13612 whole entry, looked up): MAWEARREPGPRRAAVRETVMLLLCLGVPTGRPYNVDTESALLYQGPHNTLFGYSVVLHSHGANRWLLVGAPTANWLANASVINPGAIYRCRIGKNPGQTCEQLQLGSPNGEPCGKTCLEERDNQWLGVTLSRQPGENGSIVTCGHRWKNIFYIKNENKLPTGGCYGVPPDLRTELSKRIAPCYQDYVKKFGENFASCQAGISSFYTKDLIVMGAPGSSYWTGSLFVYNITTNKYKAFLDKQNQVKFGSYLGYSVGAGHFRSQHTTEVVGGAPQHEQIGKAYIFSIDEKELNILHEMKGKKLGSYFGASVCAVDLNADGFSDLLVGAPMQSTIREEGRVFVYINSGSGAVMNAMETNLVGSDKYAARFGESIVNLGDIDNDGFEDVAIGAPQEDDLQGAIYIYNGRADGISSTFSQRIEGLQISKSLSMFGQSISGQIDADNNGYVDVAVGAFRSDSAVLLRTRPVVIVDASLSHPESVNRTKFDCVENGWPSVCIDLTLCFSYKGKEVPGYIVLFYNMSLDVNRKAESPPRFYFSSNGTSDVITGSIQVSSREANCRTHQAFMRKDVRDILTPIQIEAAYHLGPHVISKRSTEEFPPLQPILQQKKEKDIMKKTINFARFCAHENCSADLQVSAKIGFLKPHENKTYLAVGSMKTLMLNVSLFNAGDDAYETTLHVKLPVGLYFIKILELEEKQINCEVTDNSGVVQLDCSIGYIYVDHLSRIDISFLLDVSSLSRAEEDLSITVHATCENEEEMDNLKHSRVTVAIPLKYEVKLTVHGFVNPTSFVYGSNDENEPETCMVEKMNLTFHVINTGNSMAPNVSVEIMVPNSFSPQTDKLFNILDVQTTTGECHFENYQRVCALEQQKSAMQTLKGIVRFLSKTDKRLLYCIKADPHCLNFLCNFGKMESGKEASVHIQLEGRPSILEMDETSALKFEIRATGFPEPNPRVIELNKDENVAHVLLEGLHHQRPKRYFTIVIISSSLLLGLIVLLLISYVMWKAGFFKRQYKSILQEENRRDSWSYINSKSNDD
Prostate diff: promotes differentiation of LNCaP prostate cells; flow cytometry side scatter, 4 d; side scatter shift, % at 10 µM; actives 0.56% (n = 24,000);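 active means side scatter shift above 30%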;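 further: androgen-responsive LNCaP prostate cancer cells in charcoal-stripped serum medium; percent of cells past a gate set so DMSO wells show 10% shift; higher shift means more granular cells and more differentiation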
Jurkat autofluor: compound fluoresces in Jurkat cells, VLA-4 screen interference. compound autofluorescence, flow cytometry; stronger effect = higher value; 1 = vehicle-only cell background. actives 0.61% (n = 24,000). fluorescence ratio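 (tested at 10 µM compound in the well)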. AID 576;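 active means fluorescence ratio above 2.44, which is 1 plus 3 SD of all ratios; inconclusive means signal too bright to measure linearly, ratio around 10 or more; inactive means fluorescence ratio below 2.44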;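 further: green fluorescence of cells measured with 488 nm excitation and 530 nm emission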
Proteasome disasm: blocks ATP-dependent breakdown of the yeast 26S proteasome | anti-FLAG beads, GFP-proteasome disassembly, flow cytometry | inhibition of disassembly, % (no concentration beside the values) | actives 0.2% (n = 24,000) | AID 751;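 active means inhibition of disassembly above about 33%, limit read from the data; inconclusive means likely self-fluorescent, control bead median signal at least 40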;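 further: plate controls were ATP control with full disassembly for no effect and ATP-gamma-S intact proteasomes for full effect; higher percent means more bead fluorescence retained so stronger block of disassembly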
VLA-4 allo ag: allosterically activates the human VLA-4 integrin | P13612 | Jurkat cells, LDV-FITC binding, flow cytometry | activation, % at 10 µM (by protocol) | 24,000 tested, under 10 active;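 active means fluorescent ligand binding to cells raised by more than 40% of the manganese-induced maximum; inconclusive means compound's own fluorescence above 85% of the ligand control signal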;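 further: 0% = ligand binding without compound and 100% = manganese-stimulated maximal binding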
* marks the source's active call; other numbers are inactive results. Compounds with a hit are over-represented: about 1.4% of the library has one in this group of screens.

CC1(C)CC(=O)C=C(NCCN2CCN(C(=O)Cc3ccc(Cl)cc3)CC2)C1 was read as VLA-4 antagonist -33, Prostate diff 11, Jurkat autofluor 1.1, Proteasome disasm 2 and VLA-4 allo ag -7.
For COc1ccc(C2SCC(=O)Nc3c2c(=O)[nH]n3C2CCCCCC2)cc1OC (stereo unspecified) the results were VLA-4 antagonist -20, Prostate diff 2, Jurkat autofluor 0.98, Proteasome disasm -1 and VLA-4 allo ag 6.
Screening CCOc1ccc(C2SCC(=O)Nc3c2c(=O)[nH]n3C2CCCCCC2)cc1 (stereo unspecified) returned VLA-4 antagonist -21, Prostate diff 34*, Jurkat autofluor 1, Proteasome disasm -3 and VLA-4 allo ag 6.
Screening O=C1CC(N2CC=C(c3ccccc3)CC2)C(=O)N1c1ccc(F)cc1 (stereo unspecified) returned VLA-4 antagonist inconclusive, Prostate diff 2, Jurkat autofluor 1.4, Proteasome disasm 0 and VLA-4 allo ag inconclusive.
For Cc1ccc2c(c1)[C@@H]1CN(C)CC[C@@H]1N2C(=O)Nc1cccc(C(F)(F)F)c1 the results were VLA-4 antagonist -8, Prostate diff 55*, Jurkat autofluor 1.1, Proteasome disasm -2 and VLA-4 allo ag 2.
O=c1c2ccccc2[se]n1-c1ccccc1 was read as VLA-4 antagonist -68, Prostate diff 3, Jurkat autofluor 1.1, Proteasome disasm -9 and VLA-4 allo ag 40*.

Assay outcomes from PubChem BioAssay.
